# From the supplement of paper PMC6607015
# Structures can show the parent of a compound that is named as a salt.
# System: A431
# Experiment: LBPA endosome anti-LBPA integrated intensity (sum per cell), Z-score; higher = more LBPA staining
# Settings: compound concentration in added solution (µM; 5 µl added to 20 µl cells): 10; 18 h
# Outline: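 The data are Z-scores, normalised in AcuityXpress, of integrated LBPA or filipin intensity in each cell, either whole-cell or restricted to LBPA endosomes. HeLa MZ or A431 cells, 3,500 per well in 20 µl, were seeded onto 5 µl of 10 µM compound solution in duplicate 384-well plates and incubated 18 h. Fixed cells were stained and imaged, with intensities extracted by MetaXpress segmentation.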
row,SMILES,LBPA endosome anti-LBPA integrated intensity (z-score)
1,CCOc1cc(CC(=O)N[C@@H](CC(C)C)c2ccccc2N2CCCCC2)ccc1C(=O)O [Repaglinide],-0.598
2,Cc1cn[nH]c1 [Fomepizole],-0.605
3,CNCC[C@@H](Oc1ccccc1C)c1ccccc1 [Tomoxetine hydrochloride],-0.073
4,O=C(Nc1cccc2c(=O)cc(-c3nnn[nH]3)oc12)c1ccc(OCCCCc2ccccc2)cc1 [Pranlukast],-0.507
5,N#CC(c1ccc(Cl)cc1)c1c(Cl)cc(-n2ncc(=O)[nH]c2=O)cc1Cl (configuration not stated) [Diclazuril],-0.281
6,CCCCC1C(=O)N(c2ccccc2)N(c2ccccc2)C1=O [Phenylbutazone],-0.242
7,CCN1CCCC1CNC(=O)c1cc(S(=O)(=O)CC)c(N)cc1OC (configuration not stated) [Amisulpride],-0.554
8,CNC(C)CCC=C(C)C (configuration not stated) [Isometheptene mucate],-0.484
9,CC(=O)Oc1cc(C(C)C)c(OCCN(C)C)cc1C [Moxisylyte hydrochoride],-0.364
10,CN1CCC[C@@H]1CCO[C@](C)(c1ccccc1)c1ccc(Cl)cc1 [Clemastine fumarate],2.28
11,Cc1nc2ccccn2c(=O)c1CCN1CCC(C(=O)c2ccc(F)cc2)CC1 [Pirenperone],1.82
12,NS(=O)(=O)c1cc(C2(O)NC(=O)c3ccccc32)ccc1Cl (configuration not stated) [Chlorthalidone],-0.286
13,CC(=O)NS(=O)(=O)c1ccc(N)cc1 [Sulfacetamide sodic hydrate],-0.453
14,NS(=O)(=O)c1cc(C(=O)O)c(NCc2ccco2)cc1Cl [Furosemide],-0.539
15,NNc1nncc2ccccc12 [Hydralazine hydrochloride],-0.438
16,CNC[C@H](O)[C@@H](O)[C@H](O)[C@H](O)CO [Meglumine],-0.671
17,CCCc1cc(C(N)=S)ccn1 [Prothionamide],-0.257
18,CC(=O)Nc1ccc(OCC(O)CNC(C)C)cc1 (configuration not stated) [Practolol],-0.578
19,NCCc1ccc(O)c(O)c1 [Dopamine hydrochloride],-0.272

row,SMILES,LBPA endosome anti-LBPA integrated intensity (z-score)
1,C#C[C@]1(O)CC[C@H]2[C@@H]3CCC4=Cc5oncc5C[C@]4(C)[C@H]3CC[C@@]21C [Danazol],-0.455
2,CC(=O)O[C@H]1C[C@@H]2CC[C@@H]3[C@H](CC[C@@]4(C)[C@H]3C[C@H]([N+]3(C)CCCCC3)[C@@H]4OC(C)=O)[C@@]2(C)C[C@@H]1N1CCCCC1 [Vecuronium bromide],-0.413
3,CCOc1nc2cccc(C(=O)O)c2n1Cc1ccc(-c2ccccc2-c2nnn[nH]2)cc1 [Candesartan],-0.346
4,O=C(CCNNC(=O)c1ccncc1)NCc1ccccc1 [Nialamide],-0.371
5,NC(Cc1cc(I)c(Oc2cc(I)c(O)c(I)c2)c(I)c1)C(=O)O (configuration not stated) [Thyroxine (L)],-0.687
6,Nc1ccc(/N=N/c2ccccc2)c(N)n1 [Phenazopyridine hydrochloride],-0.183
7,CC(=O)CC(c1ccccc1)c1c(O)c2ccccc2oc1=O (configuration not stated) [Warfarin],-0.409
8,O=C1CCc2cc(OCCCCc3nnnn3C3CCCCC3)ccc2N1 [Cilostazol],-0.386
9,NC(=O)N1c2ccccc2CC(=O)c2ccccc21 [Oxcarbazepine],-0.669
10,Cc1c(Nc2ncccc2C(=O)O)cccc1C(F)(F)F [Flunixin meglumine],-0.51
11,CCn1cc(C(=O)O)c(=O)c2cnc(N3CCCC3)nc21 [Piromidic acid],-0.472
12,CNC1(C)C2CCC(C2)C1(C)C (configuration not stated) [Mecamylamine hydrochloride],-0.608
13,CN(Cc1ccc(C(C)(C)C)cc1)Cc1cccc2ccccc12 [Butenafine Hydrochloride],-0.698
14,CC[N+](C)(CC)CCC[n+]1c(-c2ccccc2)c2cc(N)ccc2c2ccc(N)cc21 [Propidium iodide],-0.615
15,CC#C[C@]1(O)CC[C@H]2[C@@H]3CCC4=CC(=O)CCC4=C3[C@@H](c3ccc(N(C)C)cc3)C[C@@]21C [Mifepristone],-0.423
16,C[C@]12CCC(=O)C=C1CC[C@@H]1[C@@H]2[C@@H](O)C[C@@]2(C)[C@H]1CC[C@]2(O)C(=O)CO [Hydrocortisone base],-0.41
17,CC[N+](CC)(CC)CCOc1cccc(OCC[N+](CC)(CC)CC)c1OCC[N+](CC)(CC)CC [Gallamine triethiodide],-0.558
18,O=C(NC(Cc1cc(=O)[nH]c2ccccc12)C(=O)O)c1ccc(Cl)cc1 (configuration not stated) [Rebamipide],-0.421
